# In PubChem BioAssay (NCI):
# About 83,000 compounds went through this panel and 20% of them were active in at least one assay; those are over-represented in the sample as a whole.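 Values shown are percent growth following 48 h exposure of cells in 96-well plates to a single concentration of compound; below 10 was considered active.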 Unmarked numbers belong to inactive results. Active and inactive are the calls of the source.
# Columns and labels:
# Test in all cases: NCI-60 one-dose screen, 48 h (100 = growth as untreated, 0 = no growth, -100 = all killed)
# Conditions in all cases: 10 µM unless noted
# [1] = test system: NCI-H23 lung
# [2] = test system: NCI-H226 lung
# [3] = test system: NCI-H322M lung
# [4] = test system: HOP-62 NSCLC
# [5] = test system: HOP-92 NSCLC
# [6] = test system: NCI-H522 lung
# [7] = test system: 786-0 renal
# [8] = test system: COLO 205 colon
# [9] = test system: DU-145 prostate
# [10] = test system: K-562 leukemia
# [11] = test system: MALME-3M melanoma
# [12] = test system: MDA-MB-231 breast
# [13] = test system: RXF 393 renal
# [14] = test system: SF-268 CNS
# [15] = test system: SF-295 CNS
# [16] = test system: SF-539 CNS
# [17] = test system: UACC-257 melanoma
# [18] = test system: M14 melanoma
# [19] = test system: A549/ATCC NSCLC
# [20] = test system: NCI-H460 lung
SMILES,growth [1],growth [2],growth [3],growth [4],growth [5],growth [6],growth [7],growth [8],growth [9],growth [10],growth [11],growth [12],growth [13],growth [14],growth [15],growth [16],growth [17],growth [18],growth [19],growth [20] [%]
O=[N+]([O-])c1cc([N+](=O)[O-])c(C(F)(F)F)cc1NN=C(c1ccc(O)cc1)c1ccc(O)cc1,-15.7% (active),78.6%,113%,-55.4% (active),108%,-61.5% (active),-27.5% (active),-11% (active),114%,103%,117%,83.2%,-57.8% (active),88%,110%,-64.7% (active),-61% (active),-47.8% (active),,
Cn1cc(-c2nnc(-c3cn(C)c4ncc(Br)cc34)s2)c2cc(Br)ccc21,99.5%,91.8%,89.8%,93.1%,57.2%,94.2%,93.5%,105%,95.4%,97.8%,78.1%,67.2%,118%,90.9%,103%,81.5%,92.5%,97%,94.4%,
Nc1ccc2c(c1)Cc1cc(NC(=O)C(F)(F)F)ccc1-2,95.9%,93.6%,95.5%,105%,101%,90.3%,108%,109%,99.2%,108%,108%,71.2%,113%,96.1%,99.8%,97.6%,104%,109%,93.6%,
CC1Cc2c(Cl)ncnc2N(C)c2ccc(O)cc21 (stereo not given),45.7%,82.2%,44.2%,53.8%,85.1%,92.5%,-3.93% (active),91.7%,108%,89.6%,53.4%,21.1%,32.1%,29.1%,49.7%,34.6%,33.9%,21.9%,28.4%,
COc1cc(-c2cc(-c3ccc(Nc4ncnc5cc(Cl)ccc45)cc3)nc(N3CCCCC3)n2)cc(OC)c1OC,102%,99.3%,95.5%,84.7%,92%,75.3%,98.9%,110%,102%,92.3%,95.1%,92%,106%,88.4%,104%,93.6%,111%,,,
O=C(N=c1n(-c2ccccc2)nc2n1CCN2C1=NCCN1C(=O)c1ccc(Cl)cc1)c1ccc(Cl)cc1,75.9%,93.2%,86.9%,93.5%,120%,64.2%,83.1%,75.1%,92.2%,47.1%,91.2%,82.4%,48.6%,72.9%,86.2%,80.2%,103%,62.5%,65.4%,
Cc1ncc(C(=O)Nc2ccc(CN3CCN(C)CC3)c(C(F)(F)F)c2)cc1C#Cc1c(N)ncc2ccc(C#N)cc12,35.8%,19.9%,34.4%,16.5%,-8.03% (active),46.9%,-51% (active),7.77% (active),27.7%,4.11% (active),-34.3% (active),-12.5% (active),-45% (active),42.1%,74.4%,48.4%,-1.39% (active),-12% (active),34.4%,
Cn1cc(-c2noc(-c3cn(C)c4ncc(F)cc34)n2)c2cc(Br)ccc21,79.9%,98.7%,53.7%,67.8%,81.1%,74.8%,49.4%,77.9%,84.6%,86.6%,57.5%,60.8%,90.9%,76.1%,84.6%,71.3%,98.7%,,45.2%,
CN(C)c1ccc(-c2ccc(-c3ccc(C(=N)N)cc3)s2)cc1,-46.4% (active),87.4%,40.2%,-33.2% (active),24.5%,-50.3% (active),-63.9% (active),-66.6% (active),-88.4% (active),-4.45% (active),88.1%,-29.6% (active),54.3%,82.9%,102%,89.9%,104%,99.8%,-72.7% (active),
COc1ccc2c(c1)C(C)Cc1c(ncnc1-n1cnc3ccccc31)N2C (stereo not given),32.3%,41.5%,54.9%,24.1%,45.1%,-18.9% (active),29%,-28.7% (active),23.7%,14.2%,92.3%,12.9%,12.8%,37.4%,13.6%,4.91% (active),67.2%,18.3%,21.4%,
O=C1Nc2ccccc2/C1=C/C(=O)c1ccc(N2CCCC2)cc1,31.8%,73.4%,81.8%,33.4%,40.4%,-2.44% (active),100%,8.29% (active),12.3%,14.3%,39.3%,47.2%,20.6%,21.9%,68.8%,4.58% (active),78.1%,108%,54.4%,
C[N+](C)(C)c1ncnc2[n-]cnc12,57.8%,90.4%,105%,105%,83.2%,68.9%,72.7%,103%,99%,101%,98.3%,86.5%,97%,91%,88.7%,89.5%,-29.9% (active),89.9%,100%,
CC(C)c1ccc(C(=O)Nc2sc3c(c2C#N)CCC(=O)C3)cc1,-5.74% (active),50.5%,71.9%,36.9%,-52.2% (active),-36.7% (active),8.77% (active),-36.5% (active),43.9%,1.57% (active),-41.2% (active),-39.6% (active),-38.5% (active),26.9%,-7.58% (active),-48.4% (active),-2.97% (active),-6.52% (active),15%,
C=C(C)[C@@H]1CC[C@]2(C)[C@H](CC=C3[C@@H]4[C@@H](C)[C@H](C)CC[C@]4(C(N)=O)CC[C@]32C)[C@@]1(C)CCC#N,6.47% [100 µM] (active),-22.2% [100 µM] (active),0.378% [100 µM] (active),-1.03% [100 µM] (active),-37.7% [100 µM] (active),-6.12% [100 µM] (active),-36.5% [100 µM] (active),-78.9% [100 µM] (active),-0.419% [100 µM] (active),7.42% [100 µM] (active),-65.5% [100 µM] (active),-55.4% [100 µM] (active),-72.2% [100 µM] (active),15.2% [100 µM],5.51% [100 µM] (active),-63.1% [100 µM] (active),-11.4% [100 µM] (active),-3.77% [100 µM] (active),9.82% [100 µM] (active),
Nc1nc(Nc2ccccc2)c2ncn(Cc3cc4c(cc3Br)OCO4)c2n1,23.2%,29.4%,30.2%,11.3%,40%,-40.5% (active),20.3%,-38.3% (active),18.2%,10.2%,74.7%,-5.1% (active),22.9%,23.8%,14%,1.84% (active),58.3%,15.7%,13.5%,
O=C(Nc1cccc(F)c1)c1cc(=O)[nH]c2cc(Br)ccc12,72.5%,54.7%,53.8%,,47.4%,23.9%,69.7%,20.4%,74.2%,21.3%,52.8%,72.2%,56.1%,60.8%,38.9%,47.6%,57%,29.5%,40.3%,21.9
